Results published in PubChem BioAssay AID485275 (NMMLSC, 2010).
Hit rate of the full screen: of about 330,000 compounds, about 1,400 (0.42%) were called active.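 Rule for the calls: active = plate passing quality check with inhibition over a set limit, or well fluorescence over plate mean plus 4 SD; inactive = the rest.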 The list comes from a sample in which actives are over-represented; it also holds similar structures and randomly drawn compounds.

Assay: antifungal drug efflux pump blockers, triplex strains – S. cerevisiae, Nile Red, multiplex, primary screen (AID 485275);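 note: Nile Red retained in pooled yeast measured as flow cytometry median fluorescence; 0% = buffer negative control and 100% = Enniatin B positive control; higher means more Nile Red kept so more efflux inhibition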
Details: S. cerevisiae Candida pump triplex, at 10 µM, hits give high values

Row | SMILES | inhibition
1 | CCN1CC2C3CCC(C)(O3)C2C1 (stereo not given) | -0.18% (inactive)
2 | COC(=O)C1=C(c2ccc(Cl)c(C(F)(F)F)c2)C[C@@H]2CC[C@H]1N2C(=O)NC1CC1 | -0.03% (inactive)
3 | Cc1ccc(-n2c(-c3ccc([N+](=O)[O-])cc3)nc3ccccc3c2=O)cc1 | -0.08% (inactive)
4 | Clc1ccc2nc3c(c(-c4ccccc4)c2c1)CNCC3 | -0.17% (inactive)
5 | C/C(=N/O)c1ccc2ccc3ccccc3c2c1 | 0.16% (inactive)
6 | CN(c1ccccc1)c1ccc([N+](=O)[O-])c2nonc12 | -0.18% (inactive)
7 | c1cc2c(cc1CCNC1CCCCCC1)OCO2 | 0.08% (inactive)
8 | CN1CCC(N(C)Cc2cccnc2)CC1 | 0.12% (inactive)
9 | CCN(CC)c1ccc([N+](=O)[O-])c2cccnc12 | 1.08% (active)
10 | O=[N+]([O-])c1cnc2ccc3ccccc3c2c1 | 0.41% (active)
